For three compounds, fold change and cell count results are on record in PubChem BioAssay.

This assay in a line: sensitizers of A549 cells to miR-34 induction, primary screen, imaging, A549 dox-inducible miR-34, nuclei and caspase counts (AID 1347080). Note: test concentration not given here. Particulars: A549 miR-34 inducible, Hoechst nuclei count, 48 h.
Setting [1] is: stronger effect = lower value, cell number ratio, induced over uninduced.
Setting [2] is: measured here: relative caspase fold change +Dox/-Dox.
Setting [3] is: measured here: total cells with miR-34 induction, stronger effect = lower value.
Setting [4] is: measured here: total cells without miR-34 induction.

The source made the active and inactive calls.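 Rule for the calls: active = compounds whose cell count with miR-34 switched on is under 0.7 times the count with it off; inactive = the rest.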

Consider `O=C(O)CCC/C=C\C[C@@H]1[C@@H](/C=C/C(F)(F)COc2ccccc2)[C@H](O)C[C@@H]1O`, for which the fold change runs as follows: under setting [1], 1.03 (inactive); under setting [2], 1.05. Further, the cell count was determined as 5600 under setting [3] and 5440 under setting [4].

With `CCCCC[C@H](O)/C=C/[C@@H]1[C@@H](C/C=C\CCCC(=O)NC(CO)CO)[C@@H](O)C[C@H]1O`, the fold change is 1.01 (inactive) under setting [1] and 1.3 under setting [2]. Further, the cell count was determined as 6050 under setting [3] and 5980 under setting [4].

Consider `CC/C=C\C/C=C\C/C=C\CCCCCCCC(=O)NCCO`, for which the fold change under setting [1] is 1.05 (inactive) and the fold change under setting [2] turned out to be 0.865. Moreover, the cell count reads like this: under setting [3], 5950; under setting [4], 5670.
